Shown are actives, neighbours in structure and some others; about 11% of the full set was active somewhere.
HttQ103 aggreg: reduces HttQ103-GFP aggregates in PC12 cells; PC12 HttQ103-GFP aggregates, Acumen cytometry, 40 h; Potency, µM (highest dose often 46.1 µM), without a hit: at the highest dose activity change, negative = inhibition, most hits filed as inhibitors; 220,000 tested, 1.1% active; AID 1688; note: potency is the fitted concentration of half-maximal effect; % is set by controls: 0 for no effect and ±100 for the full control effect; nearly all actives have a fitted effect of over 60% in size
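Huntingtin Q103 exon 1–GFP aggregates in induced PC12 cells (100 nM tebufenozide) were quantified by cytometry from lysates, with compounds dosed in titration.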
PNC assembly inh: perinucleolar compartment assembly inhibition; PC3M PTB-GFP, PNC prevalence imaging, 16 h; hits give low values; 140,000 tested, 3.1% active; activity change (PNC), negative = inhibition, % at 10 µM;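 active = readout at or below -70, meaning at least 70% loss of cells showing the perinucleolar compartment, a nuclear body marking cancer cells; inconclusive = readout between -30 and a set limit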;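 note: plate controls were DMSO wells for no effect and camptothecin positive control wells for full effect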
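Compounds are pinned in duplicate onto adhered PC3M cells stably expressing GFP-tagged PTB and incubated 16 h at 37 C. Cells are then fixed, nuclei stained with Hoechst, and PNC-positive cells counted.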
ALDH1A1 inh: ALDH1A1 (human) enzyme inhibition. Purified ALDH1A1, NADH fluorescence, propionaldehyde substrate. Potency, µM (doses to about 75.3 µM), inactives show top-dose activity, negative = inhibition, hits mostly inhibitors. 220,000 tested, 7.3% active; active = well fitted inhibition curve with a large enough effect, not every such curve was filed as active; inconclusive = small, poorly fitted or top-dose-only effect, or another doubt; inactive = no such curve, though single readings can be large or run the other way;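 note: potency is the fitted concentration of half-maximal effect; plate controls were no enzyme wells and a reference inhibitor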
Target sequence (P00352 whole entry, looked up): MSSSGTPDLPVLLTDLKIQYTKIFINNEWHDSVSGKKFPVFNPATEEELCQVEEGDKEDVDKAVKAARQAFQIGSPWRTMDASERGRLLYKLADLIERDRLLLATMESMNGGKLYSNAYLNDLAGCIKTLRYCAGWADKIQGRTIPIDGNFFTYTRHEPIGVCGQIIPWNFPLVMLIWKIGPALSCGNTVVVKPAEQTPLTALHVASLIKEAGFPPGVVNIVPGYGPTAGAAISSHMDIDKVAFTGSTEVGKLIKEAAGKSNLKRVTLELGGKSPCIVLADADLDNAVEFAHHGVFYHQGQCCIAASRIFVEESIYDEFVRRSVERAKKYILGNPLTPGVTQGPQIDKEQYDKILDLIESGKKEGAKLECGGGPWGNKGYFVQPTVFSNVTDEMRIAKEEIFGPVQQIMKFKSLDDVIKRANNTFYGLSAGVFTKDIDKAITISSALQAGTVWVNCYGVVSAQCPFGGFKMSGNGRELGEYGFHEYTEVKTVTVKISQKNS
RGS12 GoLoco inh: RGS12 GoLoco-Gai1 interaction inhibition; Gai1:RGS12 GoLoco peptide FP, rhodamine, 10 min; Potency, µM (series often up to 61.6 µM), for inactives: at the highest dose activity, negative = inhibition, actives largely listed as inhibitors; 230,000 tested, 0.44% active; AID 880; active = well fitted inhibition curve with a large enough effect, not every such curve was filed as active; inactive = no such curve, though single readings can be large or run the other way; note: potency is the fitted concentration of half-maximal effect; % is set by controls: 0 for no effect and ±100 for the full control effect; nearly all actives have a fitted effect of over 30% in size
HPGD inh: blocks human HPGD enzyme activity; P15428; purified HPGD, NADH fluorescence kinetic, PGE2 substrate; Potency, µM, inactives show top-dose activity change, negative = inhibition, usual class: inhibitors; 150,000 tested, 4.3% active; AID 894; active = well fitted inhibition curve with a large enough effect, not every such curve was filed as active; inconclusive = small, poorly fitted or top-dose-only effect, or another doubt; inactive = no such curve, though single readings can be large or run the other way; note: potency is the fitted concentration of half-maximal effect; % is set by controls: 0 for no effect and ±100 for the full control effect
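20 nM HPGD preincubated 15 min at room temperature with compound in 50 mM Tris-HCl pH 8, 0.01% Tween 20. Started with 1 mM NAD+ and 30 uM prostaglandin E2; NADH fluorescence (360/450 nm) read 5 times over 30-s intervals, last minus first.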
HTT ATP protect: cytoprotection in Huntington HTT-Q103 PC12 cell model. PC12 HTT-Q103 induced, cytoprotection, ATP luminescence, 40 h. AID 1471. 230,000 tested, 0.14% active. Potency, µM (doses to about 56.4 µM), for inactives: cytoprotection (ATP increase), hits mostly activators; note: potency is the fitted concentration of half-maximal effect; % of control where 0% means no effect; nearly all actives have a fitted effect of over 45% in size
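Huntington model: PC12 line, ecdysone-inducible HTTQ103 exon1–GFP, tebufenozide 100 nM. Test articles in a dose series. Endpoint luminescence from cellular ATP.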
Numbers without * were called inactive; ? = inconclusive; . = no result shown; [ ] = another dose, or the depositor's remark. Unless noted, calls come from the whole dose curve; as a rule, active = well fitted curve in the direction sought with a large enough effect; inconclusive = small, poorly fitted or top-dose-only effect, or another doubt; inactive = no such curve, though single readings can be large; an effect the other way counts as inactive or inconclusive.

SMILES	HttQ103 aggreg	PNC assembly inh	ALDH1A1 inh	RGS12 GoLoco inh	HPGD inh	HTT ATP protect
CN(C)S(=O)(=O)c1cccc(-c2nnc(SCc3cc(Cl)cc4c3OCOC4)n2N)c1	15%	-13	25µM*	14%	7.1µM*	-17%[10 µM]
O=C1Nc2ccccc2N(O)N1c1ccc(Cl)cc1	-16%[9.22 µM]	.	11%	6%	.	-3%[10 µM]
COc1ccccc1NCC(=O)N/N=C(\C)c1ccc(Br)s1	3%	11	-14%	-7%	-6%	23%[10 µM]
CCCCCCNc1nc(NCc2ccco2)nc(OCC)n1	10µM*	?	-3%	-17%	-19%	-59%
CC1CCN(c2cc(N)c(Cl)cc2[N+](=O)[O-])CC1	-8%	-28	?	.	.	-2%
CN1C2CCC1/C(=C/c1cccn1C)C(=O)/C2=C\c1cccn1C	1%	17	4%	-17%	28µM*	.
COc1ccc(OC)c2c(=S)c3ccccc3[nH]c12	.	.	1.6µM*	3%	5µM*	-7%
Cc1ccc(NC(=S)NNC(=S)NC2CCCCC2)cc1	1%	.	3.2µM*	7%	.	-27%
CCCC(=O)Nc1nc2ccc(OCC)cc2s1	16%	27	-6%	9%	-4%	-23%
COc1ccccc1/C=C/C(=O)N1CCC(c2ccccc2)C1 (stereo not drawn)	11%	13	-6%	10%	-8%	1%[0.074 µM]
O=C(COC(=O)/C=C/c1ccc(Cl)cc1)Nc1ccccc1-c1ccccc1	10%	-19	15%	12%	-10%	13%[10 µM]
COc1ccc(CNC(=O)c2ccc(C)o2)cc1	7%	-4	-9%	10%	3.5µM*	-6%[10 µM]
COc1cccc(C2c3[nH]c4ccccc4c3CCN2C(=O)Cn2cncn2)c1OC (stereo not drawn)	-3%[9.22 µM]	.	9.5µM*	51%	.	-11%[10 µM]
COc1cc(/C=N/NC(=O)c2cccc(NC(=O)c3ccccc3Cl)c2)ccc1O	-24%	.	13µM*	-9%	.	-24%[1.9 µM]
Cc1ccc(NC(=O)C(NC2CCCc3ccccc32)c2ccccc2)c([N+](=O)[O-])c1 (stereo not drawn)	-5%	10	?	4%	-3%	-3%[10 µM]
COc1ccccc1N1C(=O)c2ccccc2NC1c1ccncc1 (stereo not drawn)	-13%	-2	?	-1%	-26%	12%[10 µM]
COC(=O)c1cccnc1NC(=S)NNC(=O)c1ccccc1	10%	-1	?	3%	25µM*	17%[10 µM]
NC(=O)c1c(N)sc2c1CCCCC2	-19%	-1	14µM*	-22%	?	-9%[10 µM]
Cc1cccc(-n2nnnc2SCC(=O)c2cc(C)n(Cc3ccco3)c2C)c1	-24%	8	18µM*	2%	-8%	-28%
O=C(Nc1ccc(Cl)cc1)/C(=C/c1ccc([N+](=O)[O-])cc1)c1nc2ccccc2s1	7.1µM*	.	-4%	6%	.	-197%
CC(=O)Nc1ccc(N(C(=O)CNC(=O)c2cccs2)C(C(=O)NC(C)(C)C)c2ccccc2)cc1 (stereo not drawn)	14%[9.22 µM]	.	3%	15%	.	?
COC(=O)c1ccc(O)c(Sc2cc(C(=O)OC)ccc2O)c1	?	41	13µM*	-4%	4µM*	-20%[10 µM]
Cc1occc1-c1nnc(SCC(=O)N2CCc3ccccc32)o1	-3%	-29	0.79µM*	17%	-12%	-14%[10 µM]
Cc1[nH]c2ccc(F)cc2c1CCN(Cc1cccnc1)C(=S)Nc1cccc(F)c1	-4%	.	-6%	4%	.	.
NS(=O)(=O)c1ccc(N=Nc2cc3ccccc3c(C(=O)O)c2O)cc1	.	.	10%[13.5 µM]	5%[14.2 µM]	-15%	28%[10 µM]
SMILES	HttQ103 aggreg	PNC assembly inh	ALDH1A1 inh	RGS12 GoLoco inh	HPGD inh	HTT ATP protect
CCc1cc2ccc(C)cc2nc1SCC(=O)Nc1cc(C)on1	9%[9.22 µM]	.	25µM*	-7%	.	12%[10 µM]
CN1CCN(C2=Cc3ccccc3Sc3cc(F)c(F)cc32)CC1	20µM*	-88*	0%	8%	25µM*	-15%[10 µM]
COc1cc(/C=N/NC(=O)c2cccc(S(=O)(=O)N3CCCCC3)c2)cc(Br)c1O	28%	.	?	3%	.	7%[10 µM]
CCOC(=O)c1ccc(NS(=O)(=O)c2ccc(SC)cc2)cc1	-5%	-27	?	-5%	-13%	1%
CC(C)C[C@H](N)c1nnc(S(=O)(=O)Cc2cccc(F)c2)o1	?	-11	13µM*	-10%	-27%	-18%[0.074 µM]
COc1ccc(Cc2nn3c(Cn4nnc5ccccc54)nnc3s2)cc1	-7%	?	11µM*	-4%	22µM*	14%[10 µM]
O=C1CC(c2ccc(F)cc2)CC2=C1C(c1ccc([N+](=O)[O-])o1)Nc1ccccc1N2 (stereo not drawn)	15%[9.22 µM]	.	-5%	-2%	.	0%[10 µM]
Cc1noc(NS(=O)(=O)c2ccc(NC(=O)CCn3c(=O)oc4ccccc43)cc2)c1C	3%	?	4µM*	-16%	-19%	-11%
CCC(C(=O)NC(C)CCc1ccco1)n1nc(C)n2c(cc3occc32)c1=O (stereo not drawn)	-9%	-100*	?	1%	-2%	13%[10 µM]
COc1ccc(C2(c3ccc(O)cc3O)CC(c3ccccc3Cl)NC(=S)N2)cc1 (stereo not drawn)	26%	.	-3%	17%	.	34%
Cc1onc(-c2c(Cl)cccc2Cl)c1C(=O)NC(=S)Nc1sc2c(c1C(N)=O)CCC(C)C2 (stereo not drawn)	1%	4	19µM*	3%	-5%	-16%[10 µM]
O=C(Nc1n[nH]c(C2CCCCC2)n1)C1CCCCC1	4.5µM*	-1	2%	0%	-6%	-1%
NC(=O)c1sc(=S)n2c1[nH]c(=O)c1sccc12	2%	.	?	2%	.	36%[10 µM]
CC(=O)c1ccc(NS(=O)(=O)c2ccc(C)cc2)cc1	5%	?	-11%	-6%	?	7%
CC(=O)N1CCC(N(CCN2CCOCC2)C(=S)Nc2ccc(C)cc2C)CC1	11%	.	-16%	-3%	.	-30%

High-throughput results (PubChem)
